# From PubChem BioAssay AID1839 (Johns Hopkins Ion Channel Center, 2009)
# Out of some 2,400 compounds screened, about 220 (9.2%) were called active.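 How the source made its calls: active means signal change above the mean of dofetilide-free buffer controls plus 3 SD, so a positive margin; inactive means the rest.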 For the sample, actives were picked, then their nearest neighbours and some compounds at random.
# Assay: nonspecific flux effects in parental CHO-K1, confirmation, counter-screen for hERG block protection project, cell-based, CHO-K1 parental line, FluxOR thallium flux (AID 1839);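 further: compounds applied alone with no dofetilide to cells lacking hERG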
# Settings: CHO-K1 parental cells, FluxOR thallium flux fluorescence; at 10 µM
row,Structure (SMILES),"signal change vs control minus 3*SD hit threshold (margin above threshold, higher = more increase)"
1,COc1ccc2nc(N=Nc3c(O)ccc4ccccc34)sc2c1,1.7% (active)
2,COc1cccc(C=Nc2cc(C)cc(C)c2)c1O,-7.5% (inactive)
3,NC(=O)c1cccc(N=Cc2cc(Cl)cc(Cl)c2O)c1,-22.3% (inactive)
4,O=C(NC(=S)Nc1ccccc1Br)c1ccco1,-14.3% (inactive)
5,Cc1sc2nc[nH]c(=S)c2c1-c1ccccc1,9.4% (active)
6,O=C(CCc1ccccc1)Nc1nccs1,-33.8% (inactive)
7,Cc1cccc(NC(=S)c2nc3ccccc3s2)c1,-28.6% (inactive)
8,COc1cc(/C=C2/SC(=S)N(CC(=O)O)C2=O)ccc1OCC(=O)Nc1ccc(C)c(C)c1,-34.3% (inactive)
9,CCc1ccc(NC(=O)C(=O)NNC(=O)c2ccc(OC)cc2)cc1,21.6% (active)
10,CCc1nnc(NC(=O)CSc2nc(-c3ccccc3)cc(-c3ccc(OC)cc3)c2C#N)s1,-33.2% (inactive)
11,CCCn1c(SCN2C(=O)c3ccccc3C2=O)nc2cc(Cl)ccc2c1=O,-10.9% (inactive)
12,COc1ccc(OCC(=O)NNC(=O)C(=O)Nc2cc(OC)ccc2OC)cc1,-1.8% (inactive)
13,C=CCn1c(O)c(N=NC(=S)Nc2ccc(OC)cc2)c2ccccc21,-17.1% (inactive)
14,O=C(NC(=S)N(Cc1ccccc1)Cc1ccccc1)c1ccccc1F,-6.4% (inactive)
15,O=c1oc2ccccc2c(Cl)c1CN1CCCCC1,-42.9% (inactive)
16,COC(=O)c1sc(NC(=S)NC(=O)c2ccccc2C)nc1C,-2.6% (inactive)
17,Cc1ccc2nsnc2c1S(=O)(=O)Nc1cccc2nsnc12,-18.7% (inactive)
18,COc1ccc2nc(NC(=S)NC(=O)c3ccco3)sc2c1,0.7% (active)
19,Cc1ccc(S(=O)(=O)N(C)C)cc1NC(=S)NC(C)CCCC(C)C (configuration not stated),-30.7% (inactive)
20,CCc1ccc2[nH]c(O)c(N=Nc3nc(-c4ccccc4)cs3)c2c1,-38.8% (inactive)
21,COc1ccc(/C=N/NC(=O)C(=O)N2CCCC2)cc1,-11.5% (inactive)
22,CCOC(=O)c1sc(NC(=S)NC(=O)c2ccc(OC)cc2)nc1C,-23.3% (inactive)
23,O=c1c(O)c(-c2ccc3c(c2)OCO3)oc2ccccc12,-10.8% (inactive)
24,COc1ccc(NC(=O)CNC(=O)c2cccs2)cc1Cl,-23.5% (inactive)
25,Oc1c(Cl)cc(CN2CCCCC2)c2cccnc12,-25.2% (inactive)

row,Structure (SMILES),"signal change vs control minus 3*SD hit threshold (margin above threshold, higher = more increase)"
1,CC(C)c1ccc(/C=N/n2c(COc3ccccc3)n[nH]c2=S)cc1,-21.3% (inactive)
2,CCN(CC)c1ccc(NC(=S)NC(=O)c2cccs2)cc1,-20.8% (inactive)
3,Cc1ccc(Nc2nc(C)cs2)cc1,-10.7% (inactive)
4,Cc1ccc(O)c(C(=O)CC(=O)c2ccccc2Cl)c1,-27.9% (inactive)
5,CCNC(=S)Nc1nc2c(cc1C(=O)OCC)CCCC2,-12.5% (inactive)
6,O=C(NC(=S)Nc1cc(C(F)(F)F)ccc1Cl)c1ccccc1,-22.9% (inactive)
7,CCOC(=O)c1n[nH]n2c1nc(=S)c1ccccc12,12.1% (active)
8,CCc1ccc2[nH]c(=O)c(-c3ccccc3)c(O)c2c1,-28.9% (inactive)
9,O=C(NC(=S)NNC(=O)c1cccs1)c1ccc(Br)o1,-45.9% (inactive)
10,CCOC(=O)C1=C(c2ccccc2)NC(=O)NC1c1ccc(OC)c(OC)c1 (configuration not stated),-32.6% (inactive)
11,CC(C)Sc1nc2ccccc2n2cnnc12,-29.7% (inactive)
12,CCOc1ccc(C(=O)Nc2ccccc2C(=O)O)cc1,-21.4% (inactive)
13,CCOc1ccc(NC(=O)CSc2nc3nc(C)cc(C)n3n2)cc1,-31.5% (inactive)
14,COc1ccc(/C(C)=N/Nc2ccc(C(=O)O)cc2)c(OC)c1,-36.2% (inactive)
15,COC(=O)c1c(NS(=O)(=O)Cc2ccccc2)sc2c1CCCC2,-1.7% (inactive)
16,COc1ccccc1C(=O)NNC(=O)C(=O)NC1CCCCC1,14.6% (active)
17,CCN(c1ccccc1)S(=O)(=O)c1ccc(NC(=S)NC(=O)c2ccc(Br)o2)cc1,-20.8% (inactive)
18,Cc1ccc(C(C)NC(=O)C2CCCC2)cc1C (configuration not stated),0.7% (active)
19,c1ccc(SSc2ccccn2)nc1,-36.9% (inactive)
20,Cc1ccc(C(=O)NC(C)c2ccc(C)c(C)c2)s1 (configuration not stated),-19% (inactive)
21,CCCCNC(=O)N1CCCC(C(=O)c2cc(C)c(OC)c(C)c2)C1 (configuration not stated),-38% (inactive)
22,CCSc1nnc(NC(=O)Cn2cnc3c2c(=O)n(C)c(=O)n3C)s1,-29.2% (inactive)
23,CCOC(=O)C1=C(c2ccccc2)NC(=O)NC1c1ccc(O)c(Cl)c1 (configuration not stated),-23.2% (inactive)
24,O=c1c(-c2ccc(Cl)cc2)[n+]([O-])c2ccccc2n1O,29.3% (active)
25,O=C(O)c1ccccc1P(=O)(c1ccccc1)c1ccccc1,-29.2% (inactive)

row,Structure (SMILES),"signal change vs control minus 3*SD hit threshold (margin above threshold, higher = more increase)"
1,Cc1ccccc1-c1nnn(CC(=O)NCc2ccc3c(c2)OCO3)n1,-37.1% (inactive)
2,CCc1c(C)sc(NC(=O)CN2CCN(C(=O)c3ccco3)CC2)c1C(=O)OC,-35.4% (inactive)
3,Cc1cc(C)n(-c2nc3sc4c(c3c(=O)[nH]2)CCCC4)n1,-29.7% (inactive)
4,COc1ccc(NC(=O)C(=O)NNC(=O)COc2ccc(OC)cc2)cc1,-38% (inactive)
5,S=c1[nH]nc(Nc2ccc(Cl)cc2)s1,-36.9% (inactive)
6,Cc1cc(-c2csc3nc[nH]c(=S)c23)cc(C)c1C,-3.4% (inactive)
7,Cc1cccnc1NC(=O)c1csnn1,-24.6% (inactive)
8,COC(=O)c1sccc1NC(=S)N1CCN(C)CC1,-34.3% (inactive)
9,O=C(NC(=S)N1CCc2ccccc21)c1ccc(Br)o1,-18.4% (inactive)
10,Cc1ccc(-c2csc3nc[nH]c(=S)c23)cc1,-1.7% (inactive)
11,Cc1cccc(C(=O)NC(=S)N2CCc3ccccc3C2)c1,-1.3% (inactive)
12,Cc1ccccc1C(=O)NNC(=O)C(=O)Nc1cccc(Cl)c1C,-1.4% (inactive)
13,CCOc1ccc(-c2c(=O)n(O)c3ccccc3[n+]2[O-])cc1,19.7% (active)
14,Cc1ccc(C)n1-n1c(C)nc2scc(-c3ccccc3)c2c1=O,-33.2% (inactive)
15,N#C/C(=N\Nc1ccccc1F)c1nc(-c2ccccc2)cs1,-39.4% (inactive)
16,CC1CCN(C(=S)NC(=O)c2ccc(C(C)(C)C)cc2)CC1,-18% (inactive)
17,C=CCn1c(=S)[nH]c2sc3c(c2c1=O)CCCC3,3.6% (active)
18,Cc1ccc(S(=O)(=O)c2nnn3c2nc(N2CCOCC2)c2ccccc23)c(C)c1,-25.3% (inactive)
19,Cc1cccc(/N=C/c2sc3ccccc3c2O)n1,-19.2% (inactive)
20,C=CCNC(=O)c1ccccc1NC(=O)COc1ccc(OC)cc1,-31.9% (inactive)
21,Cc1ccc(-c2n[nH]c(=S)nc2-c2ccc(C)cc2)cc1,-27.5% (inactive)
22,CCOC(=O)c1nc(C)n(-c2ccc(Cl)cc2)n1,-24.3% (inactive)
23,CC(NC(=O)c1ccncc1)C(C)(C)C (configuration not stated),-25.4% (inactive)
24,O=C(N/N=C/c1cc(Cl)ccc1O)c1ccccc1Br,-21.5% (inactive)
25,O=C(COc1ccccc1Cl)NC(=S)Nc1ccccc1N1CCCC1,-25.7% (inactive)

row,Structure (SMILES),"signal change vs control minus 3*SD hit threshold (margin above threshold, higher = more increase)"
1,O=C(COc1cccc(-n2cnnn2)c1)Nc1ccc([N+](=O)[O-])cc1,-25.2% (inactive)
2,CCc1ccc(NC(=O)C(=O)NNC(=O)c2cccs2)cc1,18.1% (active)
3,O=c1cc(-c2c(F)c(F)c(F)c(F)c2F)oc2ccccc12,-13.6% (inactive)
4,COC(=O)c1sc(NC(=S)NC(=O)c2ccccc2F)nc1C,-6.2% (inactive)
5,Cc1ccc(NC(=S)c2nc3ccccc3s2)cc1,-24.9% (inactive)
6,O=C(Nc1ccc2[nH]c(=S)sc2c1)Nc1ccccc1F,-39.7% (inactive)
7,O=c1c(-c2ccccc2)[n+]([O-])c2ccccc2n1O,-26.3% (inactive)
8,Cc1cc(C(=O)NNC(=O)c2cccs2)nn1C(C)(C)C,-25.3% (inactive)
9,COc1cc(NC(=O)c2ccccc2OCc2ccccc2)cc(OC)c1OC,-34.3% (inactive)
10,CCOC(=O)C1=C(O)/C(=C/c2ccc(OCC(=O)O)c(OC)c2)SC1=Nc1ccc(OCC)cc1,-28.1% (inactive)
11,S=c1nc(COc2ccccc2)[nH]c2ccccc12,59.3% (active)
12,Nc1nc(O)c(N=Nc2ccc(S(N)(=O)=O)cc2)c(=O)[nH]1,-32% (inactive)
13,Cc1cccc(N/C(N)=N/c2nc(C)cc(=O)[nH]2)c1,-33% (inactive)
14,COc1ccccc1CNC(=O)COC(=O)c1ccccn1,-28.9% (inactive)
15,Cc1ccc(/C=C(\NC(=O)c2ccccc2)C(=O)N2CCCCC2)cc1,-35.4% (inactive)
16,Cc1ccc(N=Nc2ccc(O)c3ncccc23)cc1,-33.4% (inactive)
17,COC(=O)C1=C(C)NC2=C(C(=O)CCC2)C1c1ccc(-c2ccsc2C(=O)OC)o1 (configuration not stated),-17.8% (inactive)
18,CCOc1ccc(N)c(SSc2cc(OCC)ccc2N)c1,-32.6% (inactive)
19,COc1ccc(C(=O)NC(=S)N2CCC(C)CC2)cc1,-29% (inactive)
20,S=c1nc(Cc2ccccc2)[nH]c2ccccc12,36% (active)
21,COc1cccc(OCC(=O)NNC(=O)C(=O)Nc2cccc(C)c2)c1,0.8% (active)
22,Cc1nn(-c2ccccc2)c(Cl)c1/C=C1\SC(=S)NC1=O,26.5% (active)
